An excerpt weighted towards active compounds, which were near 0.9% of everything screened.
Rhodamine autofl – compound autofluorescence in rhodamine spectral region. actives 0.05% (n = 59,000). Rhodamine-region fluorescence, 547/598 nm, Tris buffer; stronger effect = higher value. max dye-equivalent concentration, M; in the data active = max dye-equivalent concentration above about 11 nM; inconclusive = between about 1.1 nM and that limit
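qHTS spectral profiling of compounds without any target or enzyme present, in pH 8.0 Tris buffer; plates were read after a 15-minute room-temperature incubation using the rhodamine-region filter set.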
A647 fluor – compound autofluorescence in A647 spectral region; Compound fluorescence, A647 channel (570/671 nm), Tris buffer; max dye-equivalent concentration, M; 59,000 tested, under 10 active
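Compounds pinned into 100 mM Tris pH 8.0, 15 min at room temperature, then read with 570 nm excitation/671 nm emission filters. Fluorescence normalized to an on-plate six-point Alexa 647 standard curve, giving dye-equivalent concentration per compound concentration.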
A488 fluor – A488 region autofluorescence | actives 0.1% (n = 59,000) | max dye equivalency, M | compound autofluorescence, A488 spectral region, dye equivalency; Compound Type: qHTS ECL - MLSMR
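Compound autofluorescence was read in 100 mM Tris pH 8.0 after 15 min at room temperature, ex 480 nm/em 540 nm. Intensities were converted to A488 dye-equivalent concentration using an on-plate six-point A488 standard curve.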
TexasRed autofl – Texas Red region autofluorescence | Compound fluorescence, Texas Red channel, 547/618 nm; stronger effect = higher value | max dye-equivalent concentration, M | actives 0.06% (n = 59,000) | AID 587; in the data active = max dye-equivalent concentration above about 10 nM; inconclusive = between about 1.1 nM and that limit
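Dye-equivalent concentrations come from scaling compound signal (ex 547, em 618 nm) to six Texas Red standard concentrations run on every plate, after 15 min room-temperature incubation in pH 8.0 Tris (100 mM).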
Fluorescein fluor – compound fluoresces in the fluorescein spectral region. Compound autofluorescence, 480/540 nm, fluorescein-equivalent; stronger effect = higher value. max fluorescein-equivalent concentration, M. actives 0.91% (n = 59,000). AID 593; in the data active = max fluorescein-equivalent concentration above about 10 nM; inconclusive = between about 1.1 nM and that limit
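Autofluorescence profiling; 100 mM Tris, pH 8.0; incubation 15 min at RT; ex/em 480/540 nm; result as fluorescein-equivalent concentration.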
Resorufin fluor – resorufin region autofluorescence | Compound fluorescence, resorufin region 547/598 nm, buffer; stronger effect = higher value | max dye-equivalent concentration, M | actives 0.04% (n = 59,000)
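Dye-equivalent concentration values derive from comparing each well's 547/598 nm fluorescence against resorufin standards included on every plate. Incubation was 15 min at room temperature in 100 mM Tris, pH 8.0.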
Large screens that a line does not name were inactive; ! = not active in a repeat. Unless noted, the rule behind the calls is not given here.

O=C(CN1C(=O)c2ccccc2C1=O)[C@@H](O)CN1C(=O)c2ccccc2C1=O	none
CC1(C)c2ccccc2N2CC(=O)NC21/C=C/c1ccco1 (configuration not stated)	Fluorescein fluor inconclusive
Cc1ccc(C)c(S(=O)(=O)C(C#N)c2nc3ccccc3nc2N2CCCC2)c1 (configuration not stated)	Fluorescein fluor 1.1e-08M
CC(=O)N1CC=C2C(C#N)=C(N)C(C#N)(C#N)[C@H](c3ccoc3)[C@H]2C1	Fluorescein fluor 3.07e-08M
O=c1c(-c2ccc(Cl)cc2)nc2cnc(N3CCOCC3)nc2n1C1CC1	Fluorescein fluor 1.05e-08M
O=C1c2c(O)cc(O)cc2O[C@@H](c2ccc(O)c(O)c2)[C@H]1O	Fluorescein fluor inconclusive
COc1ccc(C2C=C(c3ccc(C)cc3)Nc3ncnn32)cc1 (configuration not stated)	Fluorescein fluor 1.06e-08M
Cc1ccc(C2C3CN(C(C)C)CC=C3C(C#N)=C(N)C2(C#N)C#N)cc1 (configuration not stated)	A488 fluor inconclusive, Fluorescein fluor 1e-07M
O=C(c1cnn2c(C(F)(F)F)cc(-c3ccc4c(c3)OCO4)nc12)N1CCCCC1	none
C[C@]12C=CC(=O)C=C1CC[C@@H]1[C@H]3C[C@@H](O)[C@](O)(C(=O)CO)[C@]3(C)C[C@H](O)[C@]12F	Fluorescein fluor inconclusive
Cn1cccc1C(=O)N1CCC[C@@]2(CCN(c3ccccc3)C2)C1	Fluorescein fluor 1.1e-08M
O=C(O)[C@@H]1[C@@H]2C[C@H]3c4[nH]c5ccccc5c4CCN3C[C@@H]2CC[C@@H]1O	Fluorescein fluor 1.67e-08M!
CN(C)CC[C@H](c1ccc(Cl)cc1)c1ccccn1	TexasRed autofl inconclusive, Fluorescein fluor 1.32e-08M!
C=CCn1c(=O)/c(=C/c2ccc(O)cc2)s/c1=C(/C#N)c1nnc2n1CCCCC2	A488 fluor inconclusive, Fluorescein fluor 9.4e-08M
FC(F)(F)c1cc(CO[C@@H]2CCCN[C@H]2c2ccccc2)cc(C(F)(F)F)c1	TexasRed autofl inconclusive
Cn1c(=O)c2c(nc(/C=C\c3cccc(Cl)c3)n2C)n(C)c1=O	none
CCOc1ccc(C2C=C(c3ccccc3)Nc3ncnn32)cc1 (configuration not stated)	Fluorescein fluor 1.31e-08M
Cc1nc2ccc(Cl)cc2nc(C)/c1=N\O	A488 fluor inconclusive, TexasRed autofl inconclusive, Fluorescein fluor 1.08e-07M
CN1CC=C2C(C#N)=C(N)C(C#N)(C#N)C(c3cccc(Cl)c3Cl)C2C1 (configuration not stated)	A488 fluor inconclusive, TexasRed autofl inconclusive, Fluorescein fluor 3.9e-08M
CC(c1ccccc1)C1C(C#N)=C(N)SC(N)=C1C#N (configuration not stated)	none
COc1ccc(NC(=O)[C@@H]2[C@@H]3C(=O)N(C4CCCCC4)C(=O)[C@@H]3C3c4ccccc4C=CN32)cc1 (some centres not stated)	Fluorescein fluor inconclusive
COc1ccc(OC)c(/C=c2\sc3nc(-c4cccs4)nn3c2=O)c1	A488 fluor inconclusive, Fluorescein fluor 1.8e-07M
CC12CC[C@@H]3c4ccc(OP(=O)(O)O)cc4CCC3C1CCC2=O (some centres not stated)	TexasRed autofl inconclusive
CCOC(=O)c1ccc(CC(=O)c2oc3cc(O)ccc3c2C)o1	TexasRed autofl inconclusive, Fluorescein fluor 2.31e-08M
CC(=O)[C@@]1(O)Cc2c(O)c3c(c(O)c2[C@H](O[C@H]2C[C@H](N)[C@H](O)[C@H](C)O2)C1)C(=O)c1ccccc1C3=O	Rhodamine autofl 4.2e-08M, A488 fluor 2.4e-08M, TexasRed autofl inconclusive, Fluorescein fluor 4.7e-07M, Resorufin fluor 2.4e-08M
CCOc1ccc(C2C=C(c3ccc(F)cc3)Nc3ncnn32)cc1 (configuration not stated)	TexasRed autofl inconclusive, Fluorescein fluor inconclusive
O=C1CC(/C=C/c2ccco2)=Nc2ccccc2N1	A488 fluor inconclusive, TexasRed autofl inconclusive, Fluorescein fluor 3.6e-08M
CC(=O)c1c(C)nc2cc(Cl)ccc2c1N	none
COc1cccc2c1C(=N)c1c(O)c3c(c(O)c1C2=O)C[C@](O)(C(C)=O)C[C@@H]3O[C@H]1C[C@H](N)[C@@H](O)[C@H](C)O1	Rhodamine autofl inconclusive, TexasRed autofl 1e-08M
CN1C=CC2=C(C#N)C(N)C(C#N)(C#N)C(c3ccccc3)C2C1 (configuration not stated)	A488 fluor inconclusive, Fluorescein fluor 3.34e-08M
Fc1cccc(Cl)c1/C=N\N=C1c2ccccc2-c2ccccc21	none
CC1=CC(=O)C2=C(C)CC[C@@H]3[C@H](OC(=O)[C@H]3C)[C@H]12	Fluorescein fluor inconclusive
CCCn1c(=NC(=O)c2ccco2)c(C(=O)OCC)cc2c(=O)n3ccccc3nc21	none
CCCN1C[C@@H](CSC)C[C@H]2c3cccc4[nH]cc(c34)C[C@@H]21	TexasRed autofl inconclusive, Fluorescein fluor inconclusive
CN1C(=O)c2cccc(N(C)C)c2C1=O	Fluorescein fluor inconclusive
CN1C(=O)c2cccc(NCCCN3C(=O)c4ccccc4C3=O)c2C1=O	A488 fluor inconclusive, Fluorescein fluor 6.66e-08M
CCOC(=O)[C@H](CCc1ccccc1)N[C@@H](C)C(=O)N1[C@H](C(=O)O)C[C@H]2CCC[C@@H]21	Fluorescein fluor 1e-08M
O=C(O)CCCNc1cc(N2CCC3(CC2)OCCO3)c2noc3c2c1C(=O)c1ccccc1-3	Rhodamine autofl inconclusive, TexasRed autofl 1.05e-08M, Fluorescein fluor 1.27e-08M, Resorufin fluor inconclusive
CC(=O)[C@H]1[C@H]2[C@H](C(=O)[C@@H]3OC[C@H]2O3)[C@@H]2c3ccccc3C=CN12	Fluorescein fluor inconclusive
CCCCCC[C@@H]([C@H](C)O)n1cnc2c(N)ncnc21	TexasRed autofl inconclusive, Fluorescein fluor inconclusive
CCN(CC)[C@@H](C)C(=O)N1c2ccccc2Sc2ccccc21	TexasRed autofl inconclusive
CCCCOc1ccc(C2C3CN(C(=O)OCC)CC=C3C(C#N)=C(N)C2(C#N)C#N)cc1OC (configuration not stated)	Fluorescein fluor inconclusive
CCOC(=O)c1c(C)oc2c1c(/C=N/c1ccccn1)c(O)c1ccccc12	Fluorescein fluor 2.2e-08M
CN1Cc2sc(N)c(C#N)c2CC1(C)C	Rhodamine autofl inconclusive, A488 fluor inconclusive, TexasRed autofl inconclusive, Fluorescein fluor 3.1e-08M
Cc1nc2nc(-c3cccs3)cn2nc1C	A488 fluor inconclusive, Fluorescein fluor 6.02e-08M
Cc1ccc(C2C(C#N)=C(N)SC(N)=C2C#N)cc1	Fluorescein fluor 2.32e-08M
CC1(C)CC(=O)C2=C(C1)N1CCCCC1CC2=O (configuration not stated)	Fluorescein fluor 1.54e-08M
CC(C)n1c(=NC(=O)c2ccco2)c(C#N)cc2c(=O)n3ccccc3cc21	TexasRed autofl inconclusive, Fluorescein fluor 1.1e-08M
COc1cccc2c1C(=O)c1c(O)c3c(c(O)c1C2=O)C[C@@](O)(C(=O)CO)C[C@@H]3O[C@H]1C[C@H](N)[C@H](O)[C@H](C)O1	Rhodamine autofl 8.7e-08M, A488 fluor 1.3e-08M, TexasRed autofl 8.3e-08M, Fluorescein fluor 2.9e-07M, Resorufin fluor 7.6e-08M

Source: PubChem
